In PubChem BioAssay (NCI):
This is part of a sample that, as a whole, favours compounds with a hit. Of some 83,000 tested, about 20% had one in any assay.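 Percent growth is the endpoint: 0 to 100 indicates growth inhibition (40 means 60% inhibition), 0 means no net growth, and negative values indicate cell death.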 Activity calls are given as the source filed them. Rule for the calls: active = growth percent below 10; inactive = the rest.

What was measured:
Assay in all cases: NCI-60 one-dose screen, 48 h (100 = growth as untreated, 0 = no growth, -100 = all killed)
Conditions in all cases: 10 µM unless noted
HCT-15 colon = test system: HCT-15 colon
HT29 colon = test system: HT29 colon
SNB-75 CNS = test system: SNB-75 CNS
SNB-19 CNS = test system: SNB-19 CNS
U251 CNS = test system: U251 CNS
PC-3 prostate = test system: PC-3 prostate
SK-MEL-5 melanoma = test system: SK-MEL-5 melanoma
UACC-62 melanoma = test system: UACC-62 melanoma
LOX IMVI melanoma = test system: LOX IMVI melanoma
SK-MEL-28 melanoma = test system: SK-MEL-28 melanoma

Measured: growth

COC(=O)c1ccc(NC(N)=NCCC(C)(C)c2ccc(C(F)(F)F)cc2)nc1
inactive: HCT-15 colon 37.8% | HT29 colon 11.6% | SNB-75 CNS 67.3% | SNB-19 CNS 59.9% | U251 CNS 30.5% | PC-3 prostate 36% | UACC-62 melanoma 55.2% | SK-MEL-28 melanoma 35.2%
active: SK-MEL-5 melanoma -85.4% | LOX IMVI melanoma -77.3%

COc1ccc(/C(=C\c2cc(OC)c(OC)c(OC)c2)C(=O)Nc2nc3ccc(Cl)cc3s2)cc1
inactive: HCT-15 colon 93.2% | HT29 colon 88.3% | SNB-75 CNS 89% | SNB-19 CNS 105% | U251 CNS 90.8% | PC-3 prostate 87.5% | SK-MEL-5 melanoma 87.6% | UACC-62 melanoma 77.6% | LOX IMVI melanoma 92.5% | SK-MEL-28 melanoma 107%

O=C(CCc1nc2sc3c(c2c(=O)[nH]1)CCC3)NCc1cn(-c2ccccc2)nc1-c1ccccc1
inactive: HCT-15 colon 86% | HT29 colon 83.3% | SNB-19 CNS 49.8% | U251 CNS 44% | PC-3 prostate 29.9% | SK-MEL-5 melanoma 72.5% | UACC-62 melanoma 88.6% | LOX IMVI melanoma 44% | SK-MEL-28 melanoma 79.1%
active: SNB-75 CNS -59%

CCOC(=O)C1=C(C)NC(SCc2nnc(-c3ccc(Cl)cc3)o2)=NC1c1ccc(Cl)cc1 (stereo not given)
inactive: HCT-15 colon 67.6% | HT29 colon 75.2% | SNB-75 CNS 73.7% | SNB-19 CNS 73% | U251 CNS 73.9% | PC-3 prostate 48.8% | SK-MEL-5 melanoma 40.9% | UACC-62 melanoma 49.9% | LOX IMVI melanoma 76.9% | SK-MEL-28 melanoma 79.8%

O=C(C(Br)C(Br)c1ccccc1)C(Br)C(Br)c1ccccc1 (stereo not given)
inactive: SNB-75 CNS 60% | SNB-19 CNS 72.8%
active: HCT-15 colon -66.4% | HT29 colon -76% | U251 CNS 4.89% | PC-3 prostate -31.2% | SK-MEL-5 melanoma 2.03% | UACC-62 melanoma -83.5% | LOX IMVI melanoma -79.1% | SK-MEL-28 melanoma -35.6%

Oc1ccc(-c2cnc(-c3ccccc3)[nH]2)c(O)c1
inactive: HCT-15 colon 107% | HT29 colon 120% | SNB-75 CNS 94.2% | SNB-19 CNS 98% | U251 CNS 110% | PC-3 prostate 100% | SK-MEL-5 melanoma 105% | UACC-62 melanoma 85.6% | LOX IMVI melanoma 105% | SK-MEL-28 melanoma 105%

CC(=O)O[C@H]1[C@H](CC#CC#CC[C@@H]2C[C@]3(C)[C@H]4CC=C5[C@H]6[C@@H](C)[C@H](C)CC[C@]6(C(=O)NCCN(CCN)CCN)CC[C@@]5(C)[C@]4(C)CC[C@H]3C(C)(C)[C@H]2OC(C)=O)C[C@]2(C)[C@H]3CC=C4[C@H]5[C@@H](C)[C@H](C)CC[C@]5(C(=O)NCCN(CCN)CCN)CC[C@@]4(C)[C@]3(C)CC[C@H]2C1(C)C
inactive: HCT-15 colon 26.8% | HT29 colon 58.1% | SNB-75 CNS 68.1% | SNB-19 CNS 31.9% | U251 CNS 36.2% | PC-3 prostate 51.7% | SK-MEL-5 melanoma 92.2% | UACC-62 melanoma 40.9% | LOX IMVI melanoma 50.9% | SK-MEL-28 melanoma 85%

O=Cc1ccc2nc(C(Cl)(Cl)Cl)ccc2c1
inactive: HCT-15 colon 101% | HT29 colon 102% | SNB-75 CNS 99.9% | SNB-19 CNS 102% | U251 CNS 92.8% | PC-3 prostate 98.4% | SK-MEL-5 melanoma 95% | UACC-62 melanoma 106% | LOX IMVI melanoma 96.1% | SK-MEL-28 melanoma 105%

Nc1ncnc2c1N=C(c1ccc(F)cc1)CC(c1sc(Cl)nc1Cl)N2 (stereo not given)
inactive: HCT-15 colon 102% | HT29 colon 92.2% | SNB-75 CNS 74% | SNB-19 CNS 92.9% | U251 CNS 84.7% | PC-3 prostate 79.5% | SK-MEL-5 melanoma 92% | UACC-62 melanoma 94.5% | LOX IMVI melanoma 93% | SK-MEL-28 melanoma 102%

CCOC(=O)Nc1ccc2nc(-c3cscn3)[nH]c2c1
inactive: HCT-15 colon 37.8% | HT29 colon 14.8% | SNB-75 CNS 33.1% | SNB-19 CNS 63.2% | U251 CNS 35% | PC-3 prostate 82.2% | SK-MEL-5 melanoma 31.9% | UACC-62 melanoma 45.4% | LOX IMVI melanoma 46.6% | SK-MEL-28 melanoma 53.4%

Nc1cccc(S(=O)(=O)c2cccc(N)c2)c1
inactive: HCT-15 colon 114% | HT29 colon 110% | SNB-75 CNS 88.3% | SNB-19 CNS 133% | U251 CNS 113% | PC-3 prostate 92% | SK-MEL-5 melanoma 113% | UACC-62 melanoma 102% | LOX IMVI melanoma 104% | SK-MEL-28 melanoma 126%

Cn1c(=O)c2c3c(oc2c2ccccc21)C(=O)c1ccccc1C3=O
inactive: HCT-15 colon 85% | HT29 colon 73.7% | SNB-75 CNS 64.4% | SNB-19 CNS 93.3% | U251 CNS 90.2% | PC-3 prostate 64.4% | SK-MEL-5 melanoma 76.9% | UACC-62 melanoma 77% | LOX IMVI melanoma 76.6% | SK-MEL-28 melanoma 112%

Nc1nc(N)c2c(n1)NC(c1sc(Cl)nc1Cl)CC(c1ccc3c(c1)OCO3)=N2 (stereo not given)
active: HT29 colon 5.28% | SNB-75 CNS -1.52%
inactive: HCT-15 colon 23.9% | SNB-19 CNS 36.8% | U251 CNS 10.4% | PC-3 prostate 48.8% | SK-MEL-5 melanoma 11% | UACC-62 melanoma 40.1% | LOX IMVI melanoma 40.3% | SK-MEL-28 melanoma 57%

COc1cccc(OCC(O)CN2CCN(c3ccccc3)CC2)c1 (stereo not given)
inactive: HCT-15 colon 117% | HT29 colon 103% | SNB-75 CNS 96.5% | SNB-19 CNS 105% | U251 CNS 108% | PC-3 prostate 109% | SK-MEL-5 melanoma 108% | UACC-62 melanoma 94.3% | LOX IMVI melanoma 104% | SK-MEL-28 melanoma 81.4%
